Dicer inh – inhibitors of human Dicer processing of pre-microRNA; Q9UPY3; cat-ELCCA pre-miR-21 Dicer processing, chemiluminescence; hits give high values; z-score at 25 µM; 6% of 47,000 active; AID 1347074; in the data active means z-score above about 3, passing the limit was not always enough;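 further: higher signal means more uncleaved substrate so more Dicer inhibition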
Numbers stand for hits; - = inactive. The sample as a whole holds a higher share of hits than the screen did.

SMILES	Dicer inh
COC(=O)C(C(=O)Nc1cc(C)on1)C1CCCC1 (stereo not given)	-
COc1nc2c(c(-c3ccc4ccccc4c3)c1C#N)CCc1ccccc1-2	-
O=C(Cc1ccccc1)N(c1ccc2oc(=O)sc2c1)S(=O)(=O)c1cccs1	5.4
O=S(=O)(Oc1cc(Cl)cc(Cl)c1)c1cccc(S(=O)(=O)Oc2cc(Cl)cc(Cl)c2)c1	-
S=C(Nc1ccc(C2CCCCC2)cc1)N1CCSCC1	-
O=C1N/C(=N\c2ccccn2)SC1Cc1ccccc1 (stereo not given)	-
O=C(Nc1sc2c(c1C(=O)O)CCCCC2)c1ccco1	-
Cc1cc(C)cc(NC(=O)Oc2ccccc2N2CCCCC2)c1	-
CCN(CC)C1=C(C(=O)c2ccccc2)N(CC(N)=O)S(=O)(=O)c2ccccc21	3.13
NNC(=O)c1sc2ccccc2c1Cl	-
Nc1nc(SCc2nc(-c3ccccc3)no2)n[nH]1	-
COc1cccc(C2Nc3c(C)cc(C)cc3-c3cc(C)nn32)c1O (stereo not given)	-
O=C(COC(=O)c1cc2ccccc2cc1OC(=O)c1ccc(Cl)cc1)c1ccccc1	-
O=[N+]([O-])c1ccc(Oc2cc(S(=O)(=O)c3ccccc3)ccc2[N+](=O)[O-])nc1	-
N#Cc1nc(COc2ccc(Cl)cc2)oc1NCCN1CCOCC1	-
c1ccc(COC(CNC2CCCCC2)CNC2CCCCC2)cc1	-
COC(=O)CNC(=O)c1cccnc1Sc1ccc(Cl)cc1	-
O=C(CSc1c(F)c(F)c(F)c(F)c1F)Nc1ccc(C2SCCS2)cc1	-
Cc1ccc(C2C3=C(CC(c4ccc(Cl)cc4)CC3=O)Nc3ncnn32)cc1 (stereo not given)	-
Cc1ccc(NC(=O)NN2CC(=O)N(c3ccccc3F)CC2=O)cc1	4.8
COc1ccc(Nc2cc(C)nc3ccc(OC)cc23)cc1	-
CCOc1ccc(C(=O)CC2(O)C(=O)N(CCc3ccccc3)c3ccc(Br)cc32)cc1 (stereo not given)	-
c1ccc(Cc2nnc3sc(-c4ccco4)nn23)cc1	-
Cn1c(-c2ccccc2)cn2cc(-c3ccccc3)nc12	-
CCOC(=O)c1ccc2nc(C)c(C)nc2c1	4.8
SMILES	Dicer inh
Nc1cccc(-c2cc(C(=O)O)c3ccccc3n2)c1	-
CC(C)(O)C#Cc1ccc(/C=N/Nc2ccc(I)cc2)cc1	-
Cc1ccc(-c2cc(O)cc3sc(=O)oc23)cc1	8.1
CCOC(=O)c1sc(NC(=O)c2sc3ccccc3c2Cl)nc1C	-
C=CCOc1ccc(CNCCSc2nnnn2C)cc1OC	-
Cc1c(S(=O)(=O)Nc2ccccc2C(=O)NCC2CC2)sc2ccc(Cl)cc12	-
CCOCCOc1nc(C)cc(C)c1C#N	-
CC(C)(C)c1ccccc1NC(=O)Nc1nc(-c2ccc(F)c(F)c2)cs1	3.7
CC(C)(C)n1nc(C2CC2)cc1NC(=O)Nc1ccccc1	-
Cc1sc2c(c1C)C(=O)/C(=C\Nc1ccc(Cl)cn1)S(=O)(=O)N2C	-
CCCSc1nc2ccccc2n1CC(=O)O	-
O=C1C(=O)N(Cc2ccc(CN3C(=O)C(=O)c4ccccc43)cc2)c2ccccc21	3
O=C(Nc1ccc2c(c1)OCCO2)c1cccc(C(=O)Nc2ccc3c(c2)OCCO3)n1	-
COc1ccc(NS(=O)(=O)c2ccc(NS(=O)(=O)c3ccc(Cl)cc3)cc2)cc1	-
Cc1ccc(NS(=O)(=O)c2ccc(S(N)(=O)=O)cc2)cc1	-
CCOC(=O)NS(=O)(=O)c1ccccc1Cl	-
Cc1cc(C2CCCCC2)ccc1O	5.63
COC(=O)c1sc2nccnc2c1N/C=C(\C#N)C(=O)c1ccc(Cl)cc1	-
CCN(CC)S(=O)(=O)c1ccc2c(c1)Cc1cc(S(=O)(=O)N(CC)CC)ccc1-2	-
CC1OCN(c2ccc(F)cc2)Cn2c1nc1ccccc12 (stereo not given)	-
CCc1ccc2nc(Nc3ncc4c(n3)CCCC4=O)nc(C)c2c1	-
COc1ccc(OCc2nnc3n2N=C(c2ccc(OC)cc2)CS3)cc1	5.2
Cc1cccc(NC(c2cccnc2)c2ccc3cccnc3c2O)n1 (stereo not given)	3.5
Cc1c(C(=S)Nc2ccccc2Cl)sc2ccccc12	-
Cc1cc(C)nc(Nc2n[nH]c(-c3cccnc3)n2)n1	-
SMILES	Dicer inh
CCOC(=S)SCc1ccc(C(=O)Oc2ccc(F)cc2Cl)cc1	-
O=C(O)c1ccc2c(c1)C1C=CCC1C(c1cccc(F)c1)N2 (stereo not given)	-
Nc1c(-c2n[nH]c(=S)n2-c2ccccc2)sc2nnc(-c3ccccc3)c(-c3ccccc3)c12	-
CS(=O)(=O)NCCSCc1csc2ccc(Cl)cc12	-
COc1cccc(N2CCn3c2nc2c3c(=O)n(CC(=O)O)c(=O)n2C)c1	-
O=C1c2cccc3c(N4CCOCC4)ccc(c23)C(=O)N1c1ccccc1	-
CC1(C)C2CC[C@](C)(C2)C1NC(=O)c1ccc(Cl)cc1Cl (stereo not given in full)	-
C=CCN(CC=C)Cc1c(C)[nH]c2ccc(CC)cc2c1=O	-
CC(C)(C)C1CCC(OC(=O)Cn2cnc([N+](=O)[O-])n2)CC1 (stereo not given)	3.1
COc1cccc(CN2CCN(Cc3ccccc3Br)CC2)c1OC	-
